# Assay: probe aEGFR binding to arrayed compounds – biochemical, biotinylated probe, 635/667 nm fluorescence, primary screen (AID 1097);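 note: probe is a biotinylated anti-EGFR antibody binding compounds printed on slides; score combines fluorescence near 667 nm and signal to noise of each spot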
# Details: small-molecule microarray, higher = more signal
row,SMILES,composite z-score
1,Cc1ccc(S[C@]2(C(=O)O)CC(=O)N(Cc3ccccc3Cl)[C@@H]2c2ccc(CO)cc2I)cc1,0.519
2,COCCCNC(=O)[C@@]1(Sc2ccc(C)cc2)CC(=O)N(C2CCCCC2)[C@@H]1c1ccc(CO)cc1,-0.221
3,COCC1=C2[C@@H](CCc3ccccc3)OB(O)C[C@@H]2[C@@H]2C(=O)C=CC(=O)[C@@H]2C1,-0.106
4,COc1ccc([Si](C)(C)[C@@H]2[C@@H](CCn3cc([C@H](O)c4ccccc4)nn3)O[C@]3(C(=O)N(Cc4ccc(N5CCC5=O)cc4)c4ccccc43)[C@H]2C)cc1,-0.313
5,CCOc1cc(C(O)C2C=CC3C(=O)N(C)C(=O)C3N2Nc2ccccc2)ccc1O (stereo not given),0.0439
6,C=C(C(=O)CC[C@@H](OC(C)=O)c1ccc(CO)o1)C(C)C,-0.15
7,CC(=O)NCCCC[C@@H]1NC(=O)[C@@H]2C[C@H](C(=O)NCCCC[N+](C)(C)C)[C@H](c3ccc(O)cc3)N2C1=O,-0.0131
8,CCOC(=O)C1CCCCN1 (stereo not given),0.641
9,C=CCOC(=O)[C@H]1[C@@H]2C(=O)O[C@@H](c3ccccc3)[C@@H](c3ccccc3)N2[C@@H](c2ccc(OCCOC(=O)[C@@H]3C[C@@H]4C(=O)N[C@@H](CCCCN(C)C)C(=O)N4[C@@H]3c3ccc(O)cc3)cc2)[C@]12C(=O)Nc1ccccc12,-0.0177
10,CCCC[C@@H]1C[C@H]1[C@@H](NC(=O)c1cccs1)c1ccc(C(F)(F)F)cc1,-0.168
